The results in this text go back to PubChem BioAssay AID602143 (Vanderbilt Specialized Chemistry Center, 2011).

One may read the remaining activity as the signal under treatment as a percentage of the control signal.

A number with no mark means an inactive call. Activity calls are given as the source filed them. No stated cut-off is given here; in the data, active means remaining activity below about 50%; inactive means the rest.

The target of this test is Phospholipase D2 (Homo sapiens) (UniProt O14939). Nature of the test: cellular phospholipase D2 activity inhibition – cell-based, HEK293, single concentration (AID 602143).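 Further: tested at 200 nM.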 As to conditions: HEK293 cellular PLD2 activity, percent of control; stronger effect = lower value.
Chain of Phospholipase D2 (Homo sapiens) (O14939 whole entry, looked up): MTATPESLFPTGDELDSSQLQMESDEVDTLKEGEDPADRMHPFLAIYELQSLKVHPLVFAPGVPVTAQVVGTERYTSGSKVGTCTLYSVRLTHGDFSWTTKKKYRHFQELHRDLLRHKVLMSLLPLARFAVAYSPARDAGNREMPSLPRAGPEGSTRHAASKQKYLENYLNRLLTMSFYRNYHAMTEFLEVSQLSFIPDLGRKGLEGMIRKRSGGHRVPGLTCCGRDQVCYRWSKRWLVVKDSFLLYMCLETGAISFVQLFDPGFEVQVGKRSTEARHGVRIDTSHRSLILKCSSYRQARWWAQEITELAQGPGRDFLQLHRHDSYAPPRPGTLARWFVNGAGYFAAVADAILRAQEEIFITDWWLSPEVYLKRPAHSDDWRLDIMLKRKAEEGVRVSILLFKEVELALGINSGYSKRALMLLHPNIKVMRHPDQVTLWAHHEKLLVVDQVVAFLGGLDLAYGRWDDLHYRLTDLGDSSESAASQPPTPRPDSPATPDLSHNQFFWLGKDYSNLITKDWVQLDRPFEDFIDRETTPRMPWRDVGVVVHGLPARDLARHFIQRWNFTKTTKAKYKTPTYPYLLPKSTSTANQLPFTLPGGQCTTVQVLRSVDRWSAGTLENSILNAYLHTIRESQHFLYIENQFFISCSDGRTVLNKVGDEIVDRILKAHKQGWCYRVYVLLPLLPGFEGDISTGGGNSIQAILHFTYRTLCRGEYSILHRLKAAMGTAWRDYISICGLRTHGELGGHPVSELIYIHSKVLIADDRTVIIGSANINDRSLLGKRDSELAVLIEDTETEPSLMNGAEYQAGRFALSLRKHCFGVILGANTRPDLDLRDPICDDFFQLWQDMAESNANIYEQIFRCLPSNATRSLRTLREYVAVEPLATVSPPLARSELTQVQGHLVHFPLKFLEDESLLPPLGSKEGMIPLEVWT
Chain of Phospholipase D2 (Homo sapiens) (O14939 whole entry, looked up): as above
As to `CC1(C)[C@@H]2CC[C@@]1(CS(=O)(=O)NCCN1CCC(n3c(=O)[nH]c4ccccc43)CC1)C(=O)C2`, the remaining activity was 79.6%.

`C[C@@H](CN1CCC(n2c(=O)[nH]c3ccccc32)CC1)NC(=O)c1ccc(C(F)(F)F)cc1`: the remaining activity is 76.2%.

Consider `O=C(NCCN1CCC(n2c(=O)[nH]c3ccccc32)CC1)c1ccc2c(ccc3ccc4ccccc4c32)c1`, for which the remaining activity is 96.7%.

For the compound `C[C@@H](CN1CCC2(CC1)CN(S(C)(=O)=O)c1ccccc12)NC(=O)c1ccc2ccccc2c1`, the remaining activity was 115%.

In the case of `CCNC(=S)NCCN1CCC(n2c(=O)[nH]c3ccccc32)CC1`, the remaining activity was 78.2%.

For the compound `C[C@@H](CN1CCC2(C=Cc3ccccc32)CC1)NC(=O)[C@H]1C[C@@H]1c1ccccc1`, the remaining activity was 87.1%.

On to `C[C@H](CN1CCC(n2nnc3ccccc32)CC1)NC(=O)c1ccc2ccccc2c1`, for which the remaining activity was 48.2% (active).

Regarding `O=c1[nH]c2ccccc2n1C1CCN(CCNS(=O)(=O)c2cc(Cl)ccc2Cl)CC1`, the remaining activity is 68.8%.

Consider `C[C@@H](CN1CCC(n2c(=O)[nH]c3cc(I)ccc32)CC1)NC(=O)c1ccc(Cl)cc1`, for which the remaining activity is 72.7%.

As for `NC1(CN2CCC(n3c(=O)[nH]c4cc(Cl)ccc43)CC2)CCCC1` (tested in a mixture with another compound), the remaining activity was 94.3%.

Consider `O=C(NCCN1CC=C(n2c(=O)[nH]c3ccccc32)CC1)[C@H]1C[C@@H]1c1ccccc1`, for which the remaining activity is 114%.

Turning to `O=C(NCCN1CCC(n2c(=O)[nH]c3cc(Cl)ccc32)CC1)c1ccc(Cl)cc1`, the remaining activity was 56.9%.
